Inconclusive results are not listed. Active and inactive are the calls of the source. How the source made its calls: active means hit-call score of the fitted dose curve at least 0.9, where 1 is the maximum; inconclusive means response in the unintended direction; inactive means score below 0.9.

The target of the experiment is Estrogen receptor (Homo sapiens) (UniProt P03372). The experiment is described as follows: ERF_US_NR_hESR1: Eurofins (ERF) Nuclear Receptor (NR) Cell Based Protein-Protein Interaction LeadHunter Assay for human Estrogen Receptor alpha (ERa) Agonism. How it is done: ERF_US_NR_hESR1 is a cell-based, single-readout assay that uses extracted gene-proteins in a cell-line assay. Measurements were taken 5 hours after chemical dosing in a 384-well plate. See ERalpha Human Estrogen NHR Cell Based Agonist Protein-Protein Interaction Assay, DiscoverX.ERF_US_NR_hESR1 is an assay component calculated from the ERF_US_NR_hESR1 assay. It is designed to […].Data from the assay component ERF_US_NR_hESR1 was analyzed at the assay endpoint, ERF_US_NR_hESR1, in the positive analysis fitting direction relative to DMSO as the negative control and baseline of activity. Using a type of binding reporter, gain-of-signal activity can be used to understand changes in binding as they relate to gene ESR1. To generalize the intended target to other relatable targets, this assay endpoint is annotated to the nuclear receptor intended target family, where the subfamily is steroid.
Sequence of Estrogen receptor (Homo sapiens) (P03372 whole entry, looked up): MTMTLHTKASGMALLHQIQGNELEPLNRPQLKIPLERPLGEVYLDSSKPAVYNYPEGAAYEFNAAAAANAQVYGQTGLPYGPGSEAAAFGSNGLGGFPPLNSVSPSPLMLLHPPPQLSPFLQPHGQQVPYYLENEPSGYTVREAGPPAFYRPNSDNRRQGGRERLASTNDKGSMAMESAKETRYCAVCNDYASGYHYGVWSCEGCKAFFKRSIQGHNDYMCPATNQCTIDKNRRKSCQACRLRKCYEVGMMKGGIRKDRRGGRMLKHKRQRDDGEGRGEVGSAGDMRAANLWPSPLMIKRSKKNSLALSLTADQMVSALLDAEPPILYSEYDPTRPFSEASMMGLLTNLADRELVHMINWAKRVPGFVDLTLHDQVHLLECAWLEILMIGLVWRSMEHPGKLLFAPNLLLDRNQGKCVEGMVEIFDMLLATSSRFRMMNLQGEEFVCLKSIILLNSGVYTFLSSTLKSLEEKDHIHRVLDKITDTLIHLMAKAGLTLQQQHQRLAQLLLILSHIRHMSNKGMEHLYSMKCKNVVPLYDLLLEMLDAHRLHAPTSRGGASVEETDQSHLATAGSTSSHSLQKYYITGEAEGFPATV
Cells were seeded in a total volume of 20 uL into white walled, 384-well microplates and incubated at 37C overnight prior to testing. Briefly, intermediate dilution of sample stocks was performed to generate 5X sample in assay buffer. 5 uL of 5X sample was added to cells and incubated at37C for 300 minutes. Final assay vehicle concentration was 1%. The results are expressed as a percent efficacy of the control ligand.
Regarding `NS(=O)(=O)C(F)(F)C(F)(F)C(F)(F)C(F)(F)C(F)(F)C(F)(F)C(F)(F)C(F)(F)F`, the call was inactive.
Still for that read-out and setting: the same measure for `OCC(F)(F)OC(F)(F)C(F)(F)OC(F)(F)C(F)(F)OC(F)(F)CO`: “inactive”.
As for `OCC(F)(F)OC(F)(F)C(F)(F)OC(F)(F)C(F)(F)OC(F)(F)F`, the AC50 is 19.5 µM (active).

Values taken from PubChem BioAssay AID2284375 (EPA ToxCast).
